Assay results published in PubChem BioAssay.
For part of these data: Measured potencies and affinities stand elsewhere. The source made the active and inactive calls.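 How the source made its calls, unless noted: active means primary screen activator hit with a dose response curve and TRPC4 channel activation at any tested dose; inactive means no activation, no dose response, or not a primary hit.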

Legend:
[1] = test system: TRPC4 beta (transient receptor potential cation channel C4), mouse; assay: TRPC4 cation channel opening, retest – cell-based, Fluo4 calcium, HEK293 TRPC4beta/mu-opioid, duplicates, 10 µM, confirmation (AID 2426;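 active means fluorescence ratio normalized to control raised more than 50% in primary screen plus both repeat runs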); details: Fluo4 calcium fluorescence, at 10 µM; hits give high values
[2] = test system: transient receptor potential cation channel C4 beta (TRPC4), mouse; assay: TRPC4 cation channel opening, second retest – cell-based, second round, Fluo4, HEK293 TRPC4beta/mu-opioid, 1 µM, confirmation (AID 2461;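 active means primary screen active and over 50% activation in each of two duplicate runs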); details: Fluo4 calcium fluorescence, at 1 µM; hits give high values
[3] = test system: TRPC4 (transient receptor potential cation channel C4 beta), mouse; assay: potentiation of DAMGO EC20 TRPC4 response – cell-based, second round, Fluo-4, HEK293 TRPC4beta/mu-opioid, 1 µM, confirmation (AID 2554;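 active means primary screen hit whose fluorescence ratio, in both repeats, exceeds the weak agonist control mean by 3 SD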); details: DAMGO EC20, Fluo-4 calcium flux, at 1 µM; hits give high values
[4] = test system: TRPC4 beta (transient receptor potential cation channel C4), mouse; assay: potentiation of DAMGO EC20 TRPC4 response – cell-based, Fluo-4, HEK293 TRPC4beta/mu-opioid, confirmation (AID 2555;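 active means primary screen hit whose calcium fluorescence ratio, in both repeats, exceeds the weak agonist control mean by 3 SD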); details: DAMGO EC20, Fluo-4 calcium flux, at 10 µM; hits give high values
[5] = target: Short transient receptor potential channel 4 (Mus musculus) (UniProt Q9QUQ5); assay: blockers of DAMGO-evoked TRPC4 calcium flux – cell-based, Fluo4, HEK293 TRPC4beta/mu-opioid, confirmation (AID 2636;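 active means calcium signal cut by more than 3 SD below the full-agonist control yet still positive, in both repeats and the earlier primary screen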); details: at 10 µM; hits give high values
[6] = target: Short transient receptor potential channel 4 (Mus musculus) (UniProt Q9QUQ5); assay: blockers of DAMGO-evoked TRPC4 calcium flux – cell-based, second round, Fluo4, HEK293 TRPC4beta/mu-opioid, 1 µM, confirmation (AID 2637;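 active means calcium signal ratio cut to more than 3 SD under the fully stimulated control mean yet still positive, in both repeats and the primary screen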;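 on inhibition: percent of integrated ratio relative to wells lacking test compound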); details: at 1 µM; hits give high values
[7] = target: Short transient receptor potential channel 4 (Mus musculus) (UniProt Q9QUQ5); assay: calcium entry via TRPC4 opening agents – cell-based, HEK293 TRPC4/mu-opioid, Fluo-4 calcium, dose response (AID 434937)
[8] = target: Short transient receptor potential channel 4 (Mus musculus) (UniProt Q9QUQ5); assay: potentiation of DAMGO-evoked TRPC4 calcium signal – cell-based, HEK293 TRPC4/mu-opioid, Fluo-4 calcium, EC20 DAMGO, dose response (AID 434941;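 active means earlier screen potentiator hit that boosts the TRPC4 ion channel at some dose, with a dose response; inactive means no potentiation, no dose response, or not a prior hit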;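 further: calcium entry triggered by an EC20 dose of DAMGO at the co-expressed mu-opioid receptor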)
[9] = target: Short transient receptor potential channel 6 (Mus musculus) (UniProt Q61143); assay: TRPC6 blockade by TRPC4 inhibitor hits – cell-based, HEK293, membrane potential dye, duplicate, selectivity assay for TRPC4 inhibitor project, confirmation (AID 434948;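 active means active in primary screen and both duplicates, each dropping signal beyond three positive-control SD with fluorescence still positive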); details: HEK293 TRPC6, membrane potential dye fluorescence, at 10 µM, stimulated with maximal-effect acetylcholine; hits give high values
[10] = target: Short transient receptor potential channel 6 (Mus musculus) (UniProt Q61143); assay: TRPC6 opening by TRPC4 activator hits – cell-based, HEK293, membrane potential dye, duplicate, selectivity assay for TRPC4 activator project, confirmation (AID 434950;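 active means membrane potential signal rise above negative control mean plus 3 SD in both duplicates, also active in the earlier TRPC4 screen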); details: HEK293 TRPC6, membrane potential fluorescence, at 10 µM; activation: hits give high values; outcome: activation
[11] = target: Short transient receptor potential channel 6 (Mus musculus) (UniProt Q61143); assay: positive modulators of mouse TRPC6 channel – HEK293 cells, membrane potential dye, duplicate, selectivity assay for TRPC4 potentiator project, confirmation (AID 434952;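 active means compound raising the membrane signal above positive-control mean plus 3 SD in both repeats, and a primary screen hit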); details: HEK293 TRPC6, membrane potential dye fluorescence, at 10 µM, maximal acetylcholine added after compound; hits give high values
[12] = target: Short transient receptor potential channel 4 (Mus musculus) (UniProt Q9QUQ5); assay: calcium flux activators in TRPC4/5HT1a cells, counter-screen for TRPC4 activator project, cell-based, second counter screen, HEK293 TRPC4/5HT1a, Fluo-4 (AID 434977;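 active means calcium signal rise above buffer-control mean plus 5 SD in both duplicates, and also a hit in the primary screen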); details: Fluo-4 calcium flux, at 10 µM; hits give high values
[13] = serotonin-gated TRPC4 signal block – cell-based, second counter screen, HEK293 TRPC4/5HT1a, Fluo-4, counter-screen for TRPC4 inhibitor project, confirmation (AID 434978;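 active means primary screen active whose calcium signal fell more than 3 SD beyond the full-serotonin control mean in both duplicate plates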;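 on outcome: serotonin given first at submaximal then at maximal dose after compound preincubation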); details: Fluo-4 calcium flux, at 10 µM, serotonin added to trigger calcium flux; hits give high values
[14] = test system: TRPC4 (mouse), co-expressed with 5HT1a in HEK293; assay: enhancement of serotonin-evoked TRPC4 response – cell-based, second counter screen, HEK293 TRPC4/5HT1a, Fluo-4, counter-screen for TRPC4 potentiator project, confirmation (AID 434979;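 active means signal rise over 3 SD above mean of control wells given weak agonist, in both repeats and first screen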); details: Fluo-4 calcium flux, at 10 µM, serotonin added at its EC20 dose; hits give high values
[15] = nonspecific calcium rise without TRPC4 – cell-based, HEK293 mu-opioid receptor line, counter-screen for TRPC4 activator project, confirmation (AID 449723;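 active means hit in primary screen, with calcium signal over 5 SD above buffer well mean in both duplicates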;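 further: counter screen cells carry the mu-opioid receptor alone and lack TRPC4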); details: HEK293 mu-opioid cells, Fluo-4 calcium fluorescence, at 10 µM; hits give high values
[16] = nonspecific potentiation of DAMGO calcium response – cell-based, HEK293 mu-opioid receptor line, counter-screen for TRPC4 allosteric potentiator project, confirmation (AID 449724;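 active means calcium signal rise more than 3 SD above the low-dose agonist control mean, in both duplicate plates and the primary screen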); details: HEK293 mu-opioid receptor cells, Fluo-4 calcium flux, at 10 µM, compound added before EC20 DAMGO stimulus; hits give high values

Measured: inhibition

Chain of Short transient receptor potential channel 4 (Mus musculus) (Q9QUQ5 whole entry, looked up): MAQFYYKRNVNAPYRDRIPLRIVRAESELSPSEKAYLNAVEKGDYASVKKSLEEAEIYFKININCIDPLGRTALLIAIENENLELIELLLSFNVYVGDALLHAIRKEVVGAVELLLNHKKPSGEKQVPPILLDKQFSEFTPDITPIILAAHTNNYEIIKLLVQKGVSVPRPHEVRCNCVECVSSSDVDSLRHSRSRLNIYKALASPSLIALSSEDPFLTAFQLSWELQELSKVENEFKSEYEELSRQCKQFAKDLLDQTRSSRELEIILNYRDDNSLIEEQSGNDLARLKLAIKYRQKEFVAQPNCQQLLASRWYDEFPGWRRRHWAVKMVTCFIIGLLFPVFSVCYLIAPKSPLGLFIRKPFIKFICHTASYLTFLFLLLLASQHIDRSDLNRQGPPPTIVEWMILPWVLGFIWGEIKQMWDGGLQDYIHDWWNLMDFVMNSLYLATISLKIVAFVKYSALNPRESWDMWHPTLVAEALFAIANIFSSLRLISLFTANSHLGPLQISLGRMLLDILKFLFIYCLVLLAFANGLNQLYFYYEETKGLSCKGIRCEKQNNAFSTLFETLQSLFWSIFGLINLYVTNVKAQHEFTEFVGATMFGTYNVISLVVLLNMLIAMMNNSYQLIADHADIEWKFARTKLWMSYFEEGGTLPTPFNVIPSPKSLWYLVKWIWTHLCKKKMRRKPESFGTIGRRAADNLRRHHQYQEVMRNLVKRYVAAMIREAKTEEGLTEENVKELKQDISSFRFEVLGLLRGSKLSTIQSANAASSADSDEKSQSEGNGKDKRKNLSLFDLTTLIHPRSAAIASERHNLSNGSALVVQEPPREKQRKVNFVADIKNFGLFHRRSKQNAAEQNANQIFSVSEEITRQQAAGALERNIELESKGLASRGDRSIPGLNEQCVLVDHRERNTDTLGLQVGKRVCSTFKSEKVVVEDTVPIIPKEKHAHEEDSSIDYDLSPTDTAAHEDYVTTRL
Chain of Short transient receptor potential channel 6 (Mus musculus) (Q61143 whole entry, looked up): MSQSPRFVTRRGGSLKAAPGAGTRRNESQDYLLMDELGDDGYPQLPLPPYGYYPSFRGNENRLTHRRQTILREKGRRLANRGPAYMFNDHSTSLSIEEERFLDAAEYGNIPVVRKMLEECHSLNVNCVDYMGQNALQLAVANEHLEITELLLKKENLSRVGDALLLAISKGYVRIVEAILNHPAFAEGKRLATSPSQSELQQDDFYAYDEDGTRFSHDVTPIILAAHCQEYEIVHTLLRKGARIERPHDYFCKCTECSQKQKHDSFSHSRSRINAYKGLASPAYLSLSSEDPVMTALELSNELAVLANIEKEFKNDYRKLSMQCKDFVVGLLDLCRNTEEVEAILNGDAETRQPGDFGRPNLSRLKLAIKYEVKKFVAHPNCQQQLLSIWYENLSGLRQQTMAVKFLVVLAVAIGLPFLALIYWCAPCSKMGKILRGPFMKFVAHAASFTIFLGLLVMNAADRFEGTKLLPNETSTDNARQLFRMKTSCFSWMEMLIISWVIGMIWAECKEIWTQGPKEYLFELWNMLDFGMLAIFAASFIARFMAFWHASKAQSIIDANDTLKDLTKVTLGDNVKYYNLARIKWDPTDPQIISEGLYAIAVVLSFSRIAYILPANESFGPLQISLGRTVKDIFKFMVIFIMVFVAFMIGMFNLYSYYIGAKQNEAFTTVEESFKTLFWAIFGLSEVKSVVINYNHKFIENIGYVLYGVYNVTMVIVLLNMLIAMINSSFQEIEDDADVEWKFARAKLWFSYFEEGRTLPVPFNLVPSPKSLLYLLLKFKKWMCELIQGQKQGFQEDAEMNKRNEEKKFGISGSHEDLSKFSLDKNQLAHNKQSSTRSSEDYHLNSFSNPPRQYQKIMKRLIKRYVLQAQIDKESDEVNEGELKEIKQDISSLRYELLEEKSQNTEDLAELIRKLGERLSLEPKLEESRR

c1ccc(COC(CN2CCCCCC2)CN2CCCCCC2)cc1
active: [5] 93% | [13] 31.1%
inactive: all other assays above

O=C(OCC(=O)N1CCc2ccccc2C1)c1cccc([N+](=O)[O-])c1
active: [5] 95% | [6] 47% | [13] 40.7%
inactive: all other assays above

O=C(NCCN1CCOCC1)c1ccc2c(c1)N(Cc1ccc(F)cc1)C(=O)CS2
inactive: all assays above

NS(=O)(=O)c1ccc(CCNCc2ccccc2OCc2ccc(Cl)cc2)cc1
active: [5] 87% | [6] 54% | [13] 31.3%
inactive: all other assays above

NC(=O)N/N=C1\c2ccccc2-c2c(C(N)=O)cccc21
active: [5] 80% | [6] 65% | [13] 38.9%
inactive: all other assays above

COCC(C)NC(C(=O)Nc1ccc(Cl)c([N+](=O)[O-])c1)c1ccccc1 (stereo not given)
active: [5] 87%
inactive: all other assays above

Brc1cc2c(cc1COc1ccc(-c3nn[nH]n3)cc1)OCO2
active: [5] 89% | [13] 35.1%
inactive: all other assays above

Oc1ccccc1Nc1nc(NCc2ccco2)c2ccccc2n1
active: [5] 88% | [9] 34.5% | [13] 39.1%
inactive: all other assays above

c1ccc2c(N3CCCCC3)nc(N3CCOCC3)nc2c1
active: [5] 84% | [13] 30.8%
inactive: all other assays above

COc1cccc(C2=NN(C(=O)c3ccco3)C(c3ccco3)C2)c1 (stereo not given)
active: [5] 71% | [13] 20.6%
inactive: all other assays above

COc1ccccc1Nc1nc(NCC2CCCO2)c2ccccc2n1 (stereo not given)
active: [5] 91% | [6] 50% | [9] 10% | [13] 31.5%
inactive: all other assays above

Oc1c(CN2CCCCC2)cc(Br)c2cccnc12
active: [5] 93% | [13] 4.44%
inactive: all other assays above

CN(Cc1cnn(C)c1)C(=O)c1ccc(OC2CCN(CCc3ccccc3)CC2)cc1
active: [5] 88% | [6] 59%
inactive: all other assays above

CC(C)C(=O)Nc1ccc(C(=O)Nc2nnc(C(C)(C)C)s2)cc1
active: [5] 57% | [13] 35.1%
inactive: all other assays above

CC[n+]1c(/C=C/Nc2ccccc2)oc2ccc(OC)cc21
active: [5] 92% | [9] 46.5% | [13] 34%
inactive: all other assays above
